This is a sample that favours compounds with a hit; in the whole collection about 3.3% have one here.
HTT cytoprotect = cytoprotection in Huntington HTT-Q103 PC12 cell model; PC12 HTT-Q103 induced, cytoprotection, ATP luminescence, 40 h; Potency, µM (doses to about 56.4 µM), for the others: cytoprotection (ATP increase), hits mostly activators; actives 0.14% (n = 230,000); AID 1471; note: potency is the fitted concentration of half-maximal effect; % of control where 0% means no effect; nearly all actives have a fitted effect of over 45% in size
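Cells were plated at 1500 per well in phenol red-free DMEM with 5% equine and 5% calf serum. Tebufenozide (100 nM final) and compounds were added, then ATPlite reagent, and luminescence was read.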
HttQ103 aggreg = inhibitors of mutant huntingtin aggregate formation in PC12 cells; actives 1.1% (n = 220,000); AID 1688; Potency, µM (titrated, usually from 46.1 µM), for inactives: at the highest dose activity change, negative = inhibition, most hits filed as inhibitors; PC12 HttQ103-GFP aggregates, Acumen cytometry, 40 h; note: potency is the fitted concentration of half-maximal effect; % is set by controls: 0 for no effect and ±100 for the full control effect; nearly all actives have a fitted effect of over 60% in size
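Multiplexed with ATP-based cell death, this channel scores GFP aggregates in PC12 cells expressing inducible HTTex1-Q103-GFP. Induction used 100 nM tebufenozide; compounds were tested in concentration series.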
NPSR antagonist = blocks cAMP signaling of the human neuropeptide S receptor; actives 1% (n = 220,000); AID 1461; Q6W5P4; CHO-NPSR cells, cAMP TR-FRET, antagonist mode; Potency, µM (top dose mostly 38.3 µM), for inactives: top-dose activity change, negative = inhibition, most hits filed as inhibitors; note: potency is the fitted concentration of half-maximal effect; % is set by controls: 0 for no effect and ±100 for the full control effect; nearly all actives have a fitted effect of over 50% in size
12-hLO inh = 12-hLO (ALOX12) enzyme inhibition; purified 12-hLO, xylenol orange hydroperoxide absorbance; Potency, µM (doses to about 57.1 µM), inactives show top-dose activity change, negative = inhibition, hits mostly inhibitors; P18054; AID 1452; actives 0.12% (n = 150,000); note: potency is the fitted concentration of half-maximal effect; % is set by controls: 0 for no effect and ±100 for the full control effect; nearly all actives have a fitted effect of over 55% in size
Target sequence (P18054 whole entry, looked up): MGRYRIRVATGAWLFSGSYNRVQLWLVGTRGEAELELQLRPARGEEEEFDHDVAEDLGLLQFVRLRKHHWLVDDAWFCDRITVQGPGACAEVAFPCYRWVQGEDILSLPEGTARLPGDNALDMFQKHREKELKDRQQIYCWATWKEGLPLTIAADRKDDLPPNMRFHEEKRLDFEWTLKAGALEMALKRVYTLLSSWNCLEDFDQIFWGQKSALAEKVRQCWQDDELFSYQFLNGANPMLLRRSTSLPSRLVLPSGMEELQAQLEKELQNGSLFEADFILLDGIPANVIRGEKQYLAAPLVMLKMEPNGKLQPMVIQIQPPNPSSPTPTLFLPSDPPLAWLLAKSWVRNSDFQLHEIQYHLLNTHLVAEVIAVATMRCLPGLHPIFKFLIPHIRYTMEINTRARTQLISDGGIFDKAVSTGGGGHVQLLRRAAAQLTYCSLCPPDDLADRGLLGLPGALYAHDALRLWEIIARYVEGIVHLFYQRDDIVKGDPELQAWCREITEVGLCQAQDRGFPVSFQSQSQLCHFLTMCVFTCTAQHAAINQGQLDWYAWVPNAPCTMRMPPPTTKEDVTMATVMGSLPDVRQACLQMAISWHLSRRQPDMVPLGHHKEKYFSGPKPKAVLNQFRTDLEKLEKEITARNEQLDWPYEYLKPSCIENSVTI
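Hydroperoxide formation by human 12-lipoxygenase from 40 uM arachidonic acid was followed colorimetrically via ferric-xylenol orange complex, using the 573/405 nm absorbance ratio. Enzyme concentration was 150 nM, with 30 min reaction at room temperature.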
PNC inhibitor = inhibitors of perinucleolar compartment assembly | activity change (PNC), negative = inhibition, % at 10 µM | actives 3.1% (n = 140,000) | PC3M PTB-GFP, PNC prevalence imaging, 16 h; hits give low values;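 active = readout at or below -70, meaning at least 70% loss of cells showing the perinucleolar compartment, a nuclear body marking cancer cells; inconclusive = readout between -30 and a set limit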;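 note: plate controls were DMSO wells for no effect and camptothecin positive control wells for full effect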
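Read-out is percentage of cells bearing a perinucleolar compartment, from automated 20x imaging of fixed, Hoechst-stained PC3M PTB-GFP cells. Cells were seeded 4 h, then exposed 16 h to compound (23 nl of library stock) in duplicate plates.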
IMPase inh = IMPase inhibition in cells; P97697; CHO-M1 cells, IP1 accumulation, HTRF TR-FRET ratio; inhibition (IP1 accumulation), % at 46.1 µM; 120,000 tested, under 10 active; active = well fitted curve in the direction sought with a large enough effect in the signal ratio, not every such curve was filed as active; inconclusive = small, poorly fitted or top-dose-only effect, or a change in a side signal; inactive = no such curve, though single readings can be large or run the other way; the % refers to the signal ratio;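 note: cells stimulated with carbachol in lithium chloride buffer; plate controls were DMSO basal wells for no effect and reference inhibitor wells for full effect; higher means more IMPase inhibition seen as more IP1 and lower FRET ratio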
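Cellular IMPase inhibition is scored as a rise in cytosolic IP1, detected by competitive TR-FRET between d2-labelled IP1 and a europium anti-IP1 antibody. M1-expressing CHO cells were stimulated with carbachol for 30 min at 37C, with lithium (50 mM LiCl) present in the buffer.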
* hit, by the source's call; ? = inconclusive; · = no result shown; [ ] = dose if it differs, or a comment. Unless noted, calls come from the whole dose curve; as a rule, active = well fitted curve in the direction sought with a large enough effect; inconclusive = small, poorly fitted or top-dose-only effect, or another doubt; inactive = no such curve, though single readings can be large; an effect the other way counts as inactive or inconclusive.

SMILES	HTT cytoprotect	HttQ103 aggreg	NPSR antagonist	12-hLO inh	PNC inhibitor	IMPase inh
NC(=O)C1=CN(C2OC(COP(=O)(O)OP(=O)(O)OC[C@H]3O[C@@H](n4cnc5c(N)ncnc54)[C@H](OP(=O)(O)O)[C@H]3O)C(O)C2O)C=CC1 (stereo partly drawn)	·	·	8.8%[46.1 µM]	·	·	·
CCCC(=O)NC(=S)Nc1ccccc1C(=O)OC	-5.6%	-3.9%	-10.5%[46.1 µM]	1.2%	-108.4*	2.2
COc1ccc(C)c2sc(NNC(=O)COc3ccccc3)nc12	-37.9%	21.0%	4.9%	·	·	·
CS(=O)(=O)N1CCC2(CCN(C(c3ccccc3)c3ccccc3)CC2)CC1	?	·	·	4.0%	·	·
CCOC(=O)c1sc(=NC(=O)c2ccco2)n(C)c1C	-87.0%	-8.7%	-4.8%	·	·	·
CCc1cccc(OCCn2ccnc2)c1	·	-15.1%	15.7%	-1.7%	-89.7*	·
CCN(CC)C(=O)CSc1nc2ccc(NC(=O)CSc3nccn3C)cc2s1	-24.4%[10 µM]	-22.0%	-7.2%[46.1 µM]	-4.7%	?	?
CCOC(=O)C1CCCN(Cc2c(Cl)cccc2Cl)C1 (stereo not drawn)	1.1%	13.2%	-19.4%[46.1 µM]	-8.3%	?	0.1
COC(=O)c1ccc(NC(=O)CSc2nc3ccc(OC)cc3[nH]2)cc1	·	·	·	·	·	-1.9
COC(=O)[C@H](COC(C)(C)C)NC(=O)O[C@@H]1C(=O)c2cc(OC)ccc2O[C@H]1c1cccc(OC)c1	25.5%	·	·	·	·	·
O=S(=O)(c1ccc(Br)cc1)N1CCCC1c1nc2ccccc2s1 (stereo not drawn)	15.0%[10 µM]	?	-10.3%[46.1 µM]	-14.4%	-100.0*	6.5
Nc1nnc(/C=C/c2ccccc2Cl)s1	-24.4%[10 µM]	-1.3%[9.22 µM]	4.2%	·	·	·
O=C(c1cccc2c1-c1ccccc1/C2=N/O)N1CCCCC1	6.1%	11.2µM*	-11.3%[46.1 µM]	0.6%	-14.1	2.9
O=C(CC(SCc1ccco1)c1ccc(O)cc1)c1cccs1 (stereo not drawn)	-9.4%	-16.3%	-22.1%[46.1 µM]	-24.5%	48.8	3.4
COC(=O)c1c(-c2ccccc2)csc1NC(=O)c1c(-c2ccccc2)noc1C	-20.2%[10 µM]	-21.8%	-22.3%	-2.5%	-112.5*	4.3
COc1ccc(C(=O)CSc2n[nH]c(-c3ccco3)n2)cc1	-6.9%	12.3%[9.22 µM]	-13.0%[46.1 µM]	-1.7%	-107.0*	5.7
Cc1cc(N2CCCCC2)n2nc(C)c(-c3ccccc3)c2n1	-19.4%[0.074 µM]	?	-27.1%[46.1 µM]	4.0%	-81.8*	10.2
CCN(CC)C(=O)CSc1nc2ccc(NC(=O)CSc3nnc(N)s3)cc2s1	-33.1%	?	-9.5%[46.1 µM]	0.3%	-100.0*	4.0
COc1ccc(NS(=O)(=O)c2cccc(NC(=O)c3ccc(Cl)nc3)c2)cc1	14.1%[10 µM]	2.51µM*	-52.1%	·	·	·
N#CC1=C(N)Oc2cc3ccccc3cc2C1c1cccnc1 (stereo not drawn)	-10.7%	2.8%	5.2%[46.1 µM]	-20.1%	-89.5*	4.9
CC(NCc1ccc(-c2ccccc2)cc1)C(O)c1ccccc1 (stereo not drawn)	·	?	?	-12.4%	-118.2*	·
CCN1CCN(C(=O)C2c3cc(OC)c(OC)cc3C(=O)N(C)C2c2ccc(SC)cc2)CC1 (stereo not drawn)	13.1%[10 µM]	-8.9%	5.6%[46.1 µM]	3.1%	-100.0*	13.1
Cc1[nH]c(=O)[nH]c(=O)c1/C=C/C(=O)O	-6.6%[10 µM]	-21.6%[9.22 µM]	6.0%	·	·	·
CCOC(=O)C1CCCN(Cc2ccccc2F)C1 (stereo not drawn)	-1.1%[0.074 µM]	-2.7%	?	-9.7%	-88.9*	2.6
CCOC(=O)c1c(C)nc2sc3c(c2c1-c1ccc(OC)cc1)NC(c1ccccc1)NC3=O (stereo not drawn)	-37.8%	5.8%	-19.4%[46.1 µM]	-8.1%	-83.2*	-0.9
Cc1cc(-c2ccco2)n2c(nc3ccccc32)c1C#N	-14.7%	-8.0%	-13.4%[46.1 µM]	1.7%	61.3	-0.3
CCC(=O)N1Cc2ccccc2-c2ccccc2C1=O	3.4%[0.074 µM]	5.62µM*	-20.3%[46.1 µM]	-4.7%	44.2	0.6
COc1cc(-c2ccc(NC(C)=O)c(OC)c2)ccc1NC(C)=O	-4.6%[10 µM]	8.1%[9.22 µM]	0.0%	·	·	·

Source: PubChem (National Center for Advancing Translational Sciences (NCATS))
